# Laboratory results published in PubChem BioAssay (EPA / NIEHS).
# Several values for one entry are separate records, joined by “and”; a condition that tells them apart may be missing. Equal entries are not always repeated. Inconclusive results are not listed. Some compounds were tested as several samples or in several runs, with calls that do not always agree. Activity calls are given as the source filed them. How the source made its calls, unless noted: active means hit-call score of the fitted dose curve at least 0.9, where 1 is the maximum; inactive means score below 0.9.
# Experiments:
# [1] = read-out: Interleukin 17F (IL17F), IL17F (gene 112744); assay: BSK_BT_xIL17F: BioMAP Diversity Plus: BT Assay for Interleukin 17F (IL17F) Biomarker Activity (AID 2284243); conditions: primary human B cells with PBMC
# Outline: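 B cell/PBMC co-culture (human primary), 24 h compound exposure; sIL-17F by Luminex xMAP; gain-of-signal fit vs DMSO baseline.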
# [2] = read-out: Actin alpha 1 (ACTA1), ACTA1 (gene 58); assay: BSK_MyoF_ACTA1: BioMAP Diversity Plus: MyoF Assay for Actin alpha 1 (ACTA1) Biomarker Activity (AID 2284244); conditions: primary human lung fibroblasts
# Outline: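 Lung fibroblasts, human primary, 24 h compound exposure → a-SMA ELISA. Positive-direction fit vs DMSO control.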
# [3] = read-out: Interleukin 2 (IL2), IL2 (gene 3558); assay: BSK_BT_xIL2: BioMAP Diversity Plus: BT Assay for Interleukin 2 (IL2) Biomarker Activity (AID 2284245); conditions: primary human B cells with PBMC
# Outline: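 B cell + PBMC co-culture (human primary), compound added, 24 h incubation; secreted IL-2 measured multiplexed on Luminex xMAP; gain-of-signal fit vs DMSO.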
# [4] = read-out: Collagen IV, COL4A1 (gene 1282); assay: BSK_MyoF_CollagenIV: BioMAP Diversity Plus: MyoF Assay for Collagen IV Biomarker Activity (AID 2284247); conditions: primary human lung fibroblasts
# Outline: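 Steps: dose human lung fibroblasts; culture 24 h; quantify Collagen IV by ELISA; fit increase versus DMSO control. Parallel SRB total-protein staining (0.1% SRB after 10% TCA fixation, 560 nm) tracks overt cytotoxicity.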
# [5] = CCTE_Mundy_HCI_hNP1_CellTiter: CCTE's Cell Titer-Glo 2 Assay in human neuroprogenitor cells for Viability, Mundy Lab (AID 2284241; active means hit-call score of the fitted dose curve at least 0.9, where 1 is the maximum)
# Outline: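 Measures ATP content in human neural progenitors derived from WA09 embryonic cells. Read-out at 26.5 hours after dosing, with DMSO serving as the negative control and baseline.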
# [6] = read-out: Monokine induced gamma interferon (MIG), CXCL9 (gene 4283); assay: BSK_KF3CT_MIG: BioMAP Diversity Plus: KF3CT Assay for Monokine induced gamma interferon (MIG) Biomarker Activity (AID 2284248); conditions: primary human keratinocytes with fibroblasts
# Protocol: BSK_KF3CT is a cell-based, multiplexed-readout assay that uses keratinocytes and foreskin fibroblasts, a human skin primary cell co-culture, with measurements taken at 24 hours after chemical dosing in a 96-well plate.BSK_KF3CT_MIG is an assay component measured in the BSK_KF3CT assay. It measures MIG antibody related to regulation of gene expression using ELISA technology.Data from the assay component BSK_KF3CT_MIG was analyzed at the endpoint, BSK_KF3CT_MIG, in the positive analysis fitting direction relative to DMSO as the negative control and baseline of activity. Using a type of binding reporter, gain or loss-of-signal activity can be used to understand protein changes. To generalize the intended target to other relatable targets, this assay endpoint is annotated to the 'cytokine' intended target family, where the subfamily is 'chemotactic factor'.
# The levels of cell surface (or secreted, indicated by the prefix "s") biomarker endpoints were measured by ELISA. Overt cytotoxicity to cells in confluent adherent cultures (all systems other than the BT system) was assessed by measuring total protein levels using sulforhodamine B (SRB) staining in parallel cultures at the time of biomarker measurements, indicated as SRB endpoints. For proliferation assays for adherent cell types, individual cell types are cultured at sub-confluence and relative cell numbers quantified by SRB staining at time points optimized for each system (48 h: 3C and CASM3C systems; 72 h: BT and HDF3CGF systems; 96 h: SAg system). SRB was performed by staining cells with 0.1% SRB after fixation with 10% TCA and reading wells at 560 nm.Viability and proliferation of PBMC (T cells) was quantified by Alamar Blue reduction for the SAg and BT systems. For PBMC viability (referred to as PBMC Cytotoxicity within the assay endpoint names), cells were plated (75,000/well in a 96-well plate) and then chemical samples added for 1 h before addition of activators, SEB and TSST-1 (20 ng/mL final concentration each). Cells were incubated for 90 h. Then, Alamar Blue (20 uL/well) (Invitrogen, Cat DAL1100) was added for 6 h, and the plates were read with a fluorescence microplate reader at 546/580 nm (excitation/emission). For PBMC proliferation, cells were plated and activated as above but incubated for only 16 h prior to addition of Alamar Blue. Plates were read after 6 h.
# [7] = read-out: Vascular cell adhesion molecule 1 (VCAM1), VCAM1 (gene 7412); assay: BSK_BF4T_VCAM1: BioMAP Diversity Plus: BF4T Assay for Vascular cell adhesion molecule 1 (VCAM1) Biomarker Activity (AID 2284249); conditions: primary human bronchial epithelial cells with fibroblasts
# Outline: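 Human bronchial epithelial cell and dermal fibroblast co-culture exposed 24 h. VCAM-1 measured by ELISA; parallel SRB total-protein staining for cytotoxicity. Fitted in positive direction relative to DMSO.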
# [8] = read-out: Collagen I, COL1A1 (gene 1277); assay: BSK_hDFCGF_CollagenI: BioMAP Diversity Plus: hDFCGF Assay for Collagen I Biomarker Activity (AID 2284250); conditions: primary human foreskin fibroblasts
# Outline: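 Human skin primary fibroblasts dosed with test chemical, harvested at 24 h, Collagen I quantified by ELISA; parallel SRB staining (0.1% SRB after 10% TCA fixation, 560 nm) tracked cytotoxicity.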
smiles,measurement,setting,value
C=CCCCCCCCCC=O,outcome,[1],inactive
same,outcome,[2],inactive
same,outcome,[3],inactive
same,outcome,[4],inactive
Cc1noc(NS(=O)(=O)c2ccc(N)cc2)c1C,outcome,[5],inactive
C=CC(=O)NCOCCCC,outcome,[1],inactive
same,outcome,[2],inactive
same,outcome,[3],inactive
same,outcome,[4],inactive
C=CC(=O)OCC(C)OCC(C)OCC(C)OC(=O)C=C (stereo not given),AC50,[1],7.15 µM (active)
same,AC50,[2],30.8 µM (active)
same,AC50,[3],9.17 µM (active)
same,AC50,[4],23.5 µM (active)
CC(C)c1cccc(C(C)C)c1N,outcome,[1],inactive
same,outcome,[2],inactive
same,outcome,[3],inactive
same,outcome,[4],inactive
CCOC(=O)C1=NN(c2ccc(Cl)cc2Cl)C(C)(C(=O)OCC)C1 (stereo not given),outcome,[1],inactive
same,outcome,[2],inactive
same,outcome,[3],inactive
same,outcome,[4],inactive
CCCCCCOC(=O)CCCCC(=O)OCCCCCC,outcome,[1],inactive
same,outcome,[2],inactive
same,outcome,[3],inactive
same,outcome,[4],inactive
Oc1c(Cl)cc(Cl)c(Cl)c1Cl,outcome,[1],inactive
same,AC50,[2],29.7 µM (active)
same,outcome,[3],inactive
same,outcome,[4],inactive
CC1(C)CC(O)CC(C)(C)N1[O],outcome,[1],inactive
same,outcome,[2],inactive
same,outcome,[3],inactive
same,outcome,[4],inactive
CC(C)[N+](C)(CCOC(=O)C1c2ccccc2Oc2ccccc21)C(C)C,outcome,[1],inactive
same,outcome,[2],inactive
same,outcome,[3],inactive
same,outcome,[4],inactive
CCOC(=O)/C=C\C(=O)OCC,outcome,[1],inactive
same,outcome,[2],inactive
same,outcome,[3],inactive
same,outcome,[4],inactive
C[N+](C)(C)CCCNS(=O)(=O)C(F)(F)C(F)(F)C(F)(F)C(F)(F)C(F)(F)C(F)(F)C(F)(F)C(F)(F)F,AC50,[1],22.5 µM (active) and 21.6 µM (active)
same,AC50,[2],33.6 µM (active) and 31.3 µM (active)
same,AC50,[3],32.6 µM (active) and 21.5 µM (active)
same,AC50,[4],48.9 µM (active)
same,outcome,[4],inactive
same,outcome,[6],inactive
same,outcome,[7],inactive
same,outcome,[8],inactive
CC(CCC(=O)O)(c1ccc(O)cc1)c1ccc(O)cc1,outcome,[6],inactive
same,outcome,[8],inactive
Nc1nc(N)nc(-c2ccccc2)n1,outcome,[6],inactive
same,outcome,[8],inactive
CCCCCCCCC(CO)CCCCCC (stereo not given),outcome,[1],inactive
same,outcome,[2],inactive
same,outcome,[3],inactive
same,outcome,[4],inactive
C=CC(=O)OCCCCCCCC(C)C,outcome,[1],inactive
same,outcome,[2],inactive
same,outcome,[3],inactive
same,outcome,[4],inactive
O=C1CCCCCCCCCCCN1,outcome,[1],inactive
same,outcome,[2],inactive
same,outcome,[3],inactive
same,outcome,[4],inactive
CC(Cl)COP(=O)(OCC(C)Cl)OCC(C)Cl (stereo not given),outcome,[1],inactive
same,outcome,[2],inactive
same,outcome,[3],inactive
same,outcome,[4],inactive
CCCCC1C(=O)N(c2ccccc2)N(c2ccccc2)C1=O,outcome,[1],inactive
same,outcome,[2],inactive
same,outcome,[4],inactive
CCCCCCC=O,outcome,[1],inactive
same,outcome,[2],inactive
same,outcome,[3],inactive
same,outcome,[4],inactive
C=C(C)C(=O)OCCCCCCCCCCCC,outcome,[1],inactive
same,outcome,[2],inactive
same,outcome,[3],inactive
same,outcome,[4],inactive
O=C(Cl)c1c(Cl)c(Cl)c(C(=O)Cl)c(Cl)c1Cl,outcome,[1],inactive
same,outcome,[2],inactive
same,outcome,[3],inactive
same,outcome,[4],inactive
CCCC(C)C(=O)OCC (stereo not given),outcome,[6],inactive
same,outcome,[8],inactive
c1ccc(Nc2cccc3ccccc23)cc1,AC50,[6],38.9 µM (active) and 33.8 µM (active)
same,AC50,[8],14.3 µM (active)
same,outcome,[8],inactive
CC=C(C)C(C)=O,outcome,[1],inactive
same,outcome,[2],inactive
same,outcome,[3],inactive
same,outcome,[4],inactive
CCCCCCCCCCCC(=O)N(C)CC(=O)O,outcome,[6],inactive
same,outcome,[8],inactive
CCCCCC1=CCCC1=O,outcome,[1],inactive
same,outcome,[2],inactive
same,outcome,[3],inactive
same,outcome,[4],inactive
Oc1ccccc1Cc1ccccc1O,outcome,[6],inactive
same,outcome,[8],inactive
CC(C)C(=O)OCCc1ccccc1,outcome,[6],inactive
same,outcome,[8],inactive
CCc1cccc(C)c1N(C(=O)CS(=O)(=O)O)C(C)COC (stereo not given),outcome,[1],inactive
same,outcome,[2],inactive
same,outcome,[3],inactive
same,outcome,[4],inactive
c1ccc2sc(SSN3CCOCC3)nc2c1,AC50,[1],19.9 µM (active)
same,AC50,[2],25.4 µM (active)
same,AC50,[3],28.1 µM (active)
same,AC50,[4],14.9 µM (active)
Oc1ccc(/C=C/c2cc(O)cc(O)c2)cc1,AC50,[1],23.9 µM (active)
same,outcome,[2],inactive
same,outcome,[3],inactive
same,outcome,[4],inactive
